# The panel holds about 83,000 compounds, 20% with a hit somewhere; the sample as a whole holds those more often.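 Note: values are percent growth. 100 is the growth of untreated cells, values between 100 and 0 indicate rising inhibition; between -100 and 0 indicates cell death.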 Values without a mark were called inactive. Calls of active or inactive are those of the source. Rule for the calls: active = growth percent below 10; inactive = the rest.
# Assays:
# Assay in all cases: NCI-60 one-dose screen, 48 h (100 = growth as untreated, 0 = no growth, -100 = all killed)
# Conditions in all cases: 10 µM unless noted
# NCI-H23 lung = system: NCI-H23 lung
# NCI-H226 lung = system: NCI-H226 lung
# HOP-62 NSCLC = system: HOP-62 NSCLC
# NCI-H460 lung = system: NCI-H460 lung
# HOP-92 NSCLC = system: HOP-92 NSCLC
# NCI-H522 lung = system: NCI-H522 lung
# A549/ATCC NSCLC = system: A549/ATCC NSCLC
# 786-0 renal = system: 786-0 renal
# COLO 205 colon = system: COLO 205 colon
# DU-145 prostate = system: DU-145 prostate
# K-562 leukemia = system: K-562 leukemia
# MALME-3M melanoma = system: MALME-3M melanoma
# MDA-MB-231 breast = system: MDA-MB-231 breast
# RXF 393 renal = system: RXF 393 renal
# SF-268 CNS = system: SF-268 CNS
# SF-295 CNS = system: SF-295 CNS
# SF-539 CNS = system: SF-539 CNS
# UACC-257 melanoma = system: UACC-257 melanoma
# M14 melanoma = system: M14 melanoma
# NCI-H322M lung = system: NCI-H322M lung
SMILES,growth (NCI-H23 lung),growth (NCI-H226 lung),growth (HOP-62 NSCLC),growth (NCI-H460 lung),growth (HOP-92 NSCLC),growth (NCI-H522 lung),growth (A549/ATCC NSCLC),growth (786-0 renal),growth (COLO 205 colon),growth (DU-145 prostate),growth (K-562 leukemia),growth (MALME-3M melanoma),growth (MDA-MB-231 breast),growth (RXF 393 renal),growth (SF-268 CNS),growth (SF-295 CNS),growth (SF-539 CNS),growth (UACC-257 melanoma),growth (M14 melanoma),growth (NCI-H322M lung)
CCCCCCCCc1ccc(C(=O)Nc2cccc(P(=O)(O)O)c2)cc1,96.7%,97.4%,111%,107%,114%,112%,99.9%,104%,113%,107%,97.6%,106%,116%,129%,107%,96.5%,97.4%,97.1%,96.2%,–
CCCS(=O)(=O)N1CCCC(C(=O)Nc2nc3ccc(NC(=O)c4ccc(F)c(OC)c4F)cc3s2)C1 (stereo not drawn),33.9%,27.9%,–,55.9%,–,39.9%,57%,37.6%,31.6%,72.7%,27.6%,52.7%,62.9%,8.45% (active),56.9%,23%,47.2%,25.2%,56.7%,75.6%
COc1ccc2c(c1)c(-c1cc3nc(-c4cn(C)c5ncc(Br)cc45)cc(N)n3n1)cn2C,-36.8% (active),0.447% (active),-21.1% (active),-35.4% (active),–,-72.1% (active),-4.96% (active),-94.8% (active),-74.6% (active),26%,-33.5% (active),-88.4% (active),-73% (active),-72.9% (active),12.4%,-67.2% (active),-87.6% (active),-74.3% (active),-74.4% (active),–
C[C@H]1CN(C(=O)c2ccc3c(NNC(=O)c4ccncn4)nc4cc(F)c(F)cc4n23)CCN1,37.5%,6.31% (active),18.7%,6.66% (active),65.4%,67.9%,19.4%,-14.4% (active),9.98% (active),41.3%,–,33.6%,45.7%,52.9%,27.4%,12.4%,8.55% (active),22.3%,-24.8% (active),–
Cc1nc(Nc2ccccn2)sc1C(=O)CC(SCC(=O)Nc1ccc(Cl)cc1)c1ccccc1F (stereo not drawn),-0.749% (active),48%,–,6.78% (active),–,-12.8% (active),6.38% (active),10.9%,-49.7% (active),-35.3% (active),11.8%,27.5%,-40.1% (active),1.73% (active),22.4%,2% (active),-58.4% (active),36.9%,1.45% (active),19.6%
COc1c(F)ccc(C(=O)Nc2ccc3nc(NC(=O)C4CCCN(S(=O)(=O)c5cccc(C(F)(F)F)c5)C4)sc3c2)c1F (stereo not drawn),96.9%,93.6%,99%,79.4%,–,85.2%,79.4%,60.9%,84.6%,91.1%,62.3%,94.7%,85%,-9.56% (active),65%,79.8%,70.1%,89.9%,87.5%,–
O=C1/C(=C/C2=Cc3ccccc3OC2)SC(=S)N1c1ccccc1F,103%,101%,101%,121%,61.6%,92.6%,96.7%,87.4%,116%,108%,92.4%,96.2%,97.2%,109%,122%,96.9%,97.6%,107%,93.3%,–
O=C(NNc1nc2cc(F)ccc2n2c(CN3CC4CNCC4C3)ccc12)c1ccncn1 (stereo not drawn),30.7%,7.23% (active),38.3%,5.26% (active),34.5%,32.1%,17.8%,-2.41% (active),10%,42.1%,–,22.5%,27.5%,64.1%,28.3%,2.58% (active),-10.3% (active),12.1%,-15.6% (active),–
COc1ccc2oc3c4[nH]c5ccccc5c4c4c(c3c2c1)C(=O)N(C(=O)OC(C)(C)C)C4=O,-19.9% (active),-1.92% (active),-18% (active),4.57% (active),-14.6% (active),-30.7% (active),0.48% (active),11.6%,-40.9% (active),6.06% (active),3.78% (active),-24.9% (active),8.48% (active),-0.96% (active),4.9% (active),-26.7% (active),-24.8% (active),-52.9% (active),-44.6% (active),–
COCOc1cc2c(=O)c(C)c(C(=O)N[C@@H](Cc3ccccc3)C(O)C(=O)NCc3ccccc3)oc2cc1OC (stereo partly drawn),30%,-40.2% (active),6.54% (active),-9.86% (active),–,-11% (active),51.7%,-0.746% (active),49.5%,57.3%,40.6%,-27.7% (active),25.6%,-17.2% (active),1.19% (active),83.5%,-79.7% (active),30.2%,65.2%,–
O=C(Cn1c2c(sc1=O)[C@H]1[C@@H](O)[C@@H](O)[C@H](O)[C@@H]1CS2)N1CCOCC1,105%,101%,92.7%,106%,–,91.7%,106%,98.7%,116%,112%,106%,98.8%,106%,117%,97.7%,105%,96.8%,110%,112%,–
CN(C)c1ccnc(CNCCSC2(c3ccc(C(F)(F)F)cc3)c3ccccc3CCc3ccccc32)c1,-31.8% (active),-31.6% (active),-57.8% (active),-80.5% (active),-17.7% (active),-82.6% (active),-27.6% (active),-6.83% (active),-83.7% (active),-3.51% (active),-16.3% (active),-91.8% (active),-54.6% (active),-88.3% (active),14.1%,-96.9% (active),-97.6% (active),-59.8% (active),-75.6% (active),–
Cc1nc(Nc2ncc(C(=O)Nc3c(C)cccc3Cl)s2)cc(N2CCN(CCCNC(=O)COc3ccc(C4CCC(=O)NC4=O)cc3)CC2)n1 (stereo not drawn),68.8%,68.5%,–,95.8%,–,17%,33.4%,14.4%,10.3%,41.9%,9.96% (active),91.6%,-4.03% (active),-51.2% (active),43.6%,48.3%,7.74% (active),77.9%,60.2%,20.8%
CN1CCN(/C(=N\c2sc(-c3ccccc3)nc2-c2ccccc2)c2ccccc2)CC1,104%,96.4%,–,–,80.2%,87.3%,76.9%,78.7%,42%,92.3%,17.8%,77.9%,77.9%,76.1%,91.5%,87.6%,76%,77.4%,76.8%,82.8%
CC(C)CSc1nc(NCCc2c[nH]c3ccccc23)c(C#N)c(-c2ccccc2)n1,76.6%,51.3%,68.8%,12.5%,61.7%,67.6%,66.9%,47.1%,50.2%,66.8%,20.5%,91.8%,38.3%,32.5%,67.4%,68.7%,62.5%,97.4%,74.5%,–
COc1ccc2[nH]cc(-c3nc(N)nnc3-c3cn(C)c4ncccc34)c2c1,69.9%,66.4%,62.4%,25%,–,34.3%,51.2%,64.2%,44.5%,83.9%,21.6%,37.6%,43.4%,81.5%,75.8%,39.9%,50.2%,72.9%,33.2%,–

# Source: PubChem BioAssay (NCI)
